Mdm2 MdmX PPI = inhibitors of human Mdm2-MdmX association, primary screen, cell-based, luminescence, split luciferase, SaOS-2, uHTS. SaOS-2 split-luciferase Mdm2/MdmX complementation. Protein Mdm4 (Homo sapiens) + E3 ubiquitin-protein ligase Mdm2 (Homo sapiens), …. AID 485346, 2010. inhibition, % at 8 µM. hit rate 3% among 330,000;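 active = inhibition of at least 50% at 8 µM in the primary screen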
Jurkat NFkB inh = inhibitors of induced NF-kB luciferase reporter, primary screen, TCR NF-kB activation inhibitor project, cell-based, luminescence, uHTS | hit rate 0.53% among 330,000 | Jurkat, PMA/ionomycin-induced NF-kB luciferase reporter | inhibition, % at 4 µM; in the data active = inhibition above about 50%
Gli-Sufu antag = Gli-Sufu pathway antagonists, primary screen, luciferase luminescence, Sufu-KO-LIGHT cells, uHTS. Sufu-KO-LIGHT fibroblasts, Gli luciferase reporter luminescence. hit rate 0.74% among 340,000. inhibition, % at 5 µM;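 active = inhibition above about 55%, limit read from the data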
Beta cell apopt = inhibitors of cytokine-induced beta cell apoptosis, primary screen, luminescence | protection from apoptosis, % (concentration not given with the values) | hit rate 0.8% among 300,000 | INS-1E cytokine-induced death, ATP luminescence, 48 h; percent of positive-control rescue, neutral wells zero;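 active = Every replicate reaches about 75%, or at least half do and their mean reaches it too, limit read from the data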;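 also: higher means more ATP so stronger rescue from cytokine killing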
697 NFkB inh = inhibitors of PMA/ionomycin-induced NF-kB reporter, 697 cells, primary screen, B-cell NF-kB inhibitor project, cell-based, luminescence, uHTS; AID 435022, 2010; 697 B-cell NF-kB luciferase reporter, 16 h; hit rate 0.33% among 330,000; inhibition, % at 4 µM; in the data active = inhibition above about 35%
Each line names hits and unclear results; the compound was inactive in the other large screens. In the library only some 4% were active in any assay of this set; here they are far more common.

N#Cc1c2n(c3c(N)ncnc13)CCCCC2	none
Cc1ccnc(NC(=O)c2ccc([N+](=O)[O-])s2)c1	Beta cell apopt 82.2
Cc1cc(C)n(-c2nc(NCCO)c3c4c(sc3n2)CCCC4)n1	Beta cell apopt 80
O=C(NC1=C(Nc2ccc(Cl)cc2)C(=O)c2ccccc2C1=O)c1ccccc1	Beta cell apopt 117
CCN(CC)CCNC(=O)c1ccc(NC(=O)COc2ccccc2F)cc1	none
O=C(N/N=C/c1ccc(O)cc1O)/C(=C/c1ccccc1)CCO	Beta cell apopt 84.7
COc1ccc(N2C(N)=NC(N)=NC23CCCC3)cc1	none
CC1Sc2ccc(S(=O)(=O)N3CCC(C(=O)Nc4ccc(Cl)cc4)CC3)cc2NC1=O (configuration not stated)	Gli-Sufu antag 69, Beta cell apopt 113
COc1ccc(S(=O)(=O)NCCOc2cccc3cccnc23)cc1OC	none (no result: Beta cell apopt)
Cc1cc(C(=O)NC2CCCc3c2cnn3-c2ccc(C(C)(C)C)cc2)nn1C (configuration not stated)	Gli-Sufu antag 57.5
CCc1cc2c(=O)nc3n(c2s1)Cc1ccccc1/C3=C(/O)c1ccccc1Cl	Beta cell apopt 89
Cc1ccc([N+](=O)[O-])c(OCCN2CCCCCC2)c1	Beta cell apopt 78.8
Cc1cc(C)c(S(=O)(=O)Nc2ncn[nH]2)cc1C	none
COc1ccc(C)cc1NC(=O)CN1CCN(C/C=C/c2ccccc2)CC1	none
O=C(N/N=C/c1cc(Br)c(O)c(Br)c1O)c1ccc2c(c1)OCCO2	Beta cell apopt 91.1
CCCCOC(=O)/C=C\C(=O)NC(N)=O	none
CC(=O)/C=C/n1c(=S)oc2ccccc21	Beta cell apopt 99.6 (no result: Mdm2 MdmX PPI, Jurkat NFkB inh, 697 NFkB inh)
O=C1/C(=C/c2ccc(F)cc2)CCC1C1CCCC1 (configuration not stated)	none
CN1CCN(c2ccc(-c3ccc4ccccc4n3)cc2)CC1	Gli-Sufu antag 88.4 (no result: Mdm2 MdmX PPI, Jurkat NFkB inh, Beta cell apopt, 697 NFkB inh)
CCC(CO)[n+]1c(C)cc(/C=C2\Sc3ccccc3N2Cc2ccccc2)cc1C (configuration not stated)	Gli-Sufu antag 87.3, Beta cell apopt 104.5 (no result: Mdm2 MdmX PPI, Jurkat NFkB inh, 697 NFkB inh)
COc1ccc(-c2cc3ccccc3oc2=O)cc1NC(=O)c1ccc([N+](=O)[O-])o1	Beta cell apopt 82
Cc1ccc(C)c(N2CCN(C(=O)CCCOc3cc(=O)n(C)c4ccccc34)CC2)c1	Beta cell apopt 94.3
O=C(N/N=C/c1ccccc1O)c1ccc2c(c1)OCO2	Beta cell apopt 95.4
CC(C)c1ccc(S(=O)(=O)/N=C2/C=C(Sc3ncn[nH]3)C(=O)c3ccccc32)cc1	Beta cell apopt 132.4 (no result: Mdm2 MdmX PPI, Jurkat NFkB inh, 697 NFkB inh)
CC(=O)c1ccccc1OCCOCCOc1ccccc1C(C)=O	Beta cell apopt 107.6
Brc1ccccc1CN1CCN(Cc2c[nH]c3ccccc23)CC1	Beta cell apopt 130.1
CSC(=S)NN=C(C)c1cccc(C)n1	Gli-Sufu antag 92 (no result: Mdm2 MdmX PPI, Jurkat NFkB inh, Beta cell apopt, 697 NFkB inh)
O=[N+]([O-])c1cccnc1N1CCN(Cc2ccc3c(c2)OCO3)CC1	none
O=C(N/N=C/c1cc(Br)cc(Br)c1O)c1ccncc1	Beta cell apopt 79.2
Cc1nc2ccccc2n1CC(O)COc1ccc(Br)cc1 (configuration not stated)	none
COc1ccc(/C=C(\C#N)C(=O)OCC(=O)Nc2ccc(-c3nc4ccc(C)cc4s3)cc2)cc1	none
CC(C)(C)C1CCC2(CC1)C(C#N)=C(SCC(=O)NC1CCCCC1)NC(=O)C2C#N (configuration not stated)	Beta cell apopt 107.5
CCN(CC)c1ccc(S(=O)(=O)N2CCOCC2)cc1NC(=O)CSC(=S)N1CCCC1	none
COc1c2ccc(OCC/C(C)=C/C(=O)C=C(C)C)cc2nc2occc12	none
Cc1cc(C(=O)N/N=C/c2cc(Br)ccc2OC(=O)c2ccc(Br)cc2)n[nH]1	Beta cell apopt 91 (no result: Gli-Sufu antag)
Clc1ccc(/C=N/NC2=Nc3cccc4cccc2c34)cc1	none
O=C(C(Cl)Cl)N1c2ccccc2OCC1c1ccccc1 (configuration not stated)	Beta cell apopt 76
COc1cccc(CN2CC(C(=O)N3CCN(c4ccc(Cl)cc4)CC3)CCC2=O)c1 (configuration not stated)	none
NC(=O)COC(=O)[C@@H]1CC(O)CN1S(=O)(=O)c1ccc2c(c1)OCCO2 (some centres not stated)	none
O=C(c1cc(-c2cccc(Cl)c2)nc2ccccc12)N1CCN(c2ccccn2)CC1	Beta cell apopt 96.5
CCCCN(C)Cc1c(O)ccc2c(=O)c(-c3ccccc3OC)coc12	none
CC(=O)N1c2ccc(S(=O)(=O)N3CCC(C(=O)Nc4cccc(Cl)c4)CC3)cc2CC1C (configuration not stated)	Gli-Sufu antag 73
Cn1nc([N+](=O)[O-])nc1Sc1cccc2cccnc12	Beta cell apopt 94
Cc1cccc(NC(=O)c2ccc([N+](=O)[O-])s2)c1C	Beta cell apopt 105.4
CCS(=O)(=O)N1CCN(Cc2c[nH]c3ccccc23)CC1	none
COc1ccc(OC)c(NC(=O)CSc2nnc(-c3cccnc3)s2)c1	Beta cell apopt 99
CN1CCC(=NOc2ccc([N+](=O)[O-])cc2)CC1	none
CCCc1nc2sc3ccccc3c(=O)c2c(=O)n1Cc1ccc(OC)cc1	Beta cell apopt 99.6
CC(=O)N1CCN(S(=O)(=O)c2cccc(C(=O)Nc3ccccc3N3CCCC3)c2)CC1	none (no result: Beta cell apopt)
CC(=O)c1ccc(OCC(=O)Nc2c(C)nn(-c3ccccc3)c2C)cc1	none (no result: Gli-Sufu antag)
COc1cc(NC(=O)c2ccc([N+](=O)[O-])o2)ccc1NC(=O)c1cccs1	Beta cell apopt 78
Cc1cc(C)n(-c2ccc(C(=O)NCC(c3ccco3)N3CCCC3)cc2)n1 (configuration not stated)	none (no result: Gli-Sufu antag)
Cc1[nH]n(-c2ccccc2)c(=O)c1/C=N\NC(=O)C1COc2ccccc2O1 (configuration not stated)	Beta cell apopt 78.4
Cc1c(N=Nc2c(-c3ccc([N+](=O)[O-])cc3)[nH]n(C(N)=S)c2=O)cccc1[N+](=O)[O-]	Gli-Sufu antag 68.4 (no result: Mdm2 MdmX PPI, Jurkat NFkB inh, Beta cell apopt, 697 NFkB inh)
CCOC(=O)C1(Cc2ccc(OC)cc2)CCN(C(=O)CN2CCCCC2=O)CC1	none
Cc1ccc(S(=O)(=O)/N=C2/C=C(Sc3ncn[nH]3)C(=O)c3ccccc32)cc1	Beta cell apopt 97.8 (no result: Mdm2 MdmX PPI, Jurkat NFkB inh, 697 NFkB inh)
C1=C(CCNc2ncnc3c2[nH]c2ccccc23)CCCC1	Gli-Sufu antag 78, Beta cell apopt 130 (no result: Mdm2 MdmX PPI, Jurkat NFkB inh, 697 NFkB inh)
COc1ccc(CCNC(=O)c2ccc3c(c2)S(=O)(=O)N=C2CCCCCN23)cc1	none
Cc1ccc(/C=N/Nc2cc(C)nc(N3CCOCC3)n2)cc1	none
COC(=O)c1ccc2c(=O)n(CCN3CCOCC3)c(SCC(=O)Nc3ccccc3Cl)nc2c1	none
CS(=O)(=O)N1CCC(C(=O)N2CCc3ccccc3C2)CC1	none

Screening results from PubChem BioAssay.
